Screening results from PubChem BioAssay.
This is a sample that favours compounds with a hit; in the whole collection about 6% have one here.
Chronic BCR inh: inhibitors of chronic active B-cell receptor signaling; ABC-DLBCL IkBa-CBG/CBR reporter, luminescence ratio, 4 h; Potency, µM (titrated, usually from 46.1 µM), hits mostly inhibitors; 340,000 tested, 0.05% active; AID 493014; active = well fitted inhibition curve with a large enough effect in the signal ratio, with a control signal flat, not every such curve was filed as active; inconclusive = small, poorly fitted or top-dose-only effect, or effect the other way, or a change in a side signal; the % refers to the signal ratio
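Cell line TMD8 (human ABC DLBCL), stably expressing tet-inducible CBG68-IkBa fusion and CBR; IMDM/0.5% FBS; cpd up to 46 uM; dox induction, 4 h, 37C/5% CO2; dual luminescence; green/red ratio; MG132 control.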
D1 potentiator: enhances dopamine response at the human D1 receptor | HEK293 TREx D1 cells, calcium flux, dopamine EC20 potentiation | potentiation, % at 10 µM | P21728 | 360,000 tested, 0.036% active; in the data active = potentiation above about 30%
Target sequence (P21728 whole entry, looked up): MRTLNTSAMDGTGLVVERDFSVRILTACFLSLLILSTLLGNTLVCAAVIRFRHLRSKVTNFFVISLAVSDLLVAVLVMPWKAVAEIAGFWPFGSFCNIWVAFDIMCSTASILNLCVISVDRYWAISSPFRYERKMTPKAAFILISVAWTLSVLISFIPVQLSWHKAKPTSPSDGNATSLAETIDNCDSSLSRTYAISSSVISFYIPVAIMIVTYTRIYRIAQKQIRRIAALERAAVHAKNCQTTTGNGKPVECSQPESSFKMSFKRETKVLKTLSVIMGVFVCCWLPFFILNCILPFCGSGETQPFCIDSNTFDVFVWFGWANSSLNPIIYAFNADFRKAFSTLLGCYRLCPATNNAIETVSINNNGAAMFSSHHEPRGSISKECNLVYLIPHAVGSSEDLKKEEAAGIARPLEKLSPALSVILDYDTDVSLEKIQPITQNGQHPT
D3 antag: blocks the human D3 dopamine receptor. D3R cells, DiscoveRx beta-arrestin luminescence, antagonist mode; active compounds read low. max response, negative = inhibition, %. 360,000 tested, 2.5% active; in the data active = max response below about -50%; inconclusive = no clear call, values can overlap the other calls
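Cells plated overnight at 1500 cells/well, then exposed to library compounds with dopamine controls for 90 minutes at 37 degrees C. DiscoveRx reagent added for 30–60 minutes at room temperature; luminescence read, quantitative HTS format.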
D1 antag: human D1 dopamine receptor antagonism. HEK293 TREx D1 cells, calcium flux, dopamine EC80; active compounds read low. activity change, negative = inhibition, % at 10 µM. 360,000 tested, 3.2% active. AID 504652; in the data active = activity change below about -30%
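Using tetracycline-induced force-coupled D1 Hek293 cells and a calcium dye, signals were followed for 180 s after compound, then for 180 s after EC80 dopamine, to detect inhibitors.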
D1 ag: agonists of human D1 dopamine receptor; P21728; HEK293 T-REx D1 cells, calcium flux, agonist mode; activation, % at 2 µM; 360,000 tested, 1% active; in the data active = activation above about 30%
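Inducible HEK293 T-REx D1 cells, force-coupled to calcium signalling, were plated at 4000 cells/well with tetracycline and held overnight at 30 C. After no-wash calcium dye loading, compound-evoked calcium rise over 180 s flagged agonists.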
D3 ag: activates the human D3 dopamine receptor; max activation, %; P35462; D3R DiscoveRx beta-arrestin cells, luminescence, 90 min; 410,000 tested, 0.58% active; in the data active = max activation above about 30%
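Agonist-mode cell screen: cells plated at 1500/well and incubated overnight at 37 °C, then exposed to library compounds for 90 min at 37 °C. Detection reagent was added for 30–60 min at room temperature, and luminescence was read.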
Of the large screens only hits and unclear results are named; the others gave an inactive call; ! = repeats disagree.

CN(Cc1cc(Cl)cc(Cl)c1)[C@H]1C[C@H]2c3[nH]c4ccccc4c3CCN2C(=O)[C@H]1CO	none (no result: Chronic BCR inh, D1 potentiator, D1 antag, D1 ag)
Cc1ccccc1OCC(O)CO (centres undefined)	none (no result: Chronic BCR inh, D1 potentiator, D3 antag, D1 antag, D1 ag)
COc1cc(/C=N/NS(=O)(=O)c2ccc(C)cc2)ccc1OCc1cccc(C(=O)O)c1	Chronic BCR inh inconclusive
Brc1cccc(OCCCNC2CCCC2)c1	D3 antag -91.3
Cc1ccc(-c2ccc(CCC(=O)O)n2-c2ccc(C)c(Cl)c2)cc1	none (no result: Chronic BCR inh, D3 antag)
Cc1ccc(C(=O)Nc2cccc(N(C)S(C)(=O)=O)c2)cc1S(=O)(=O)Nc1ccccc1	Chronic BCR inh inconclusive, D3 ag 44
COc1ccc(S(N)(=O)=O)cc1C(=O)OCCCOc1ccc(F)cc1	D1 antag -34
CC(C)(C)n1nc(-c2ccc(Cl)cc2)c2c(N)ncnc21	Chronic BCR inh inconclusive
Cc1ccc2c(c1)N(Cc1ccncc1)C(=O)C(C)O2 (centres undefined)	D1 antag -34
CCSc1ncc(Cl)c(C(=O)Nc2ccc(S(=O)(=O)N3CCCCC3CC)cc2)n1 (centres undefined)	none (no result: Chronic BCR inh, D3 antag)
COC(=O)c1ccccc1NC1c2ccccc2C(=O)N1c1cccnc1 (centres undefined)	Chronic BCR inh inconclusive
COC(=O)c1ccc(CSc2nnc(Nc3ccc(OC)cc3)s2)o1	D1 antag -30
COCCCNC(=O)CS(=O)Cc1nc(-c2ccccc2C)oc1C (centres undefined)	D1 antag -48
COc1ccccc1Cn1c(=S)[nH]c2cc(C(=O)N3CCCC3)ccc2c1=O	none
COc1ccc(S(=O)(=O)NCC(c2cccs2)S(=O)(=O)c2ccccc2)cc1OC (centres undefined)	none (no result: D3 antag, D1 antag)
C=C1C(=O)[C@]23C[C@H]1CCC2[C@]1(C)C(=O)CC[C@@](C)(C(=O)O)C1C[C@@H]3O (some centres undefined)	none (no result: Chronic BCR inh, D1 potentiator, D1 antag, D1 ag)
COc1ccc(NC(=S)Nc2cc(C)[nH]n2)cc1Cl	none
CC1CCCC(C)N1CC(O)COC1CCC(C(C)(C)C)CC1 (centres undefined)	Chronic BCR inh inconclusive, D1 ag 31.0
COc1ccc(-c2nn(-c3ccccc3)cc2C2NC(=O)NC(C)=C2C(=O)OC(C)C)cc1Cl (centres undefined)	none (no result: Chronic BCR inh, D3 antag)
CC(C)(C)c1cc(C(=O)N/N=C/c2cc3c(cc2Br)OCO3)n[nH]1	D3 antag -88.3
O=C(N/N=C/C1CC=CCC1)c1ccc(Cl)cc1O (centres undefined)	Chronic BCR inh inconclusive, D1 antag -36.6
O=C1c2cccnc2C(O)N1Cc1ccc(F)cc1 (centres undefined)	D3 antag -65.5
O=C(O)CSCCC(=O)Nc1ccc(F)cc1	D3 ag 41
Cc1oc2ccc(O)c(CN3CCN(C)CC3)c2c1C(=O)Nc1cccc(C(F)(F)F)c1	D1 antag -46.3, D1 ag 62.2 (no result: Chronic BCR inh, D3 antag)
COC(=O)CSc1nc2ccccc2o1	D1 antag -37
CO[C@H]1C=CO[C@@]2(C)Oc3c(C)c(O)c4c(O)c(c(/C=N/N5CCN(C6CCCC6)CC5)c(O)c4c3C2=O)NC(=O)/C(C)=C\C=C[C@H](C)[C@H](O)[C@@H](C)[C@@H](O)[C@@H](C)[C@H](OC(C)=O)[C@@H]1C	none (no result: Chronic BCR inh, D1 potentiator, D3 antag, D1 antag, D1 ag)
COc1ccccc1CNC(=O)c1cnc2sccn2c1=O	D1 antag -40
COc1ccc(O)c(C(=O)/C=C/c2cc3ccccc3o2)c1	D3 antag -62
O=C(Nc1ccc(CN2CCOCC2)cc1)c1ccc(Cl)cc1	none
COc1cc(CNCCCN2CCOCC2)cc(Br)c1OCc1ccc(Cl)cc1	Chronic BCR inh inconclusive, D1 ag 72 (no result: D1 antag)
CCOc1ccc(CN2C(=O)c3ccccc3Sc3ccc(C(=O)NCCCN4CCOCC4)cc32)cc1	D1 ag 30!
CCOC(=O)[C@]12CCC=C1N(Cc1cccc3ccccc13)C(=O)[C@H](CC(=O)NCCC(C)C)C2	none (no result: Chronic BCR inh, D1 potentiator, D1 antag, D1 ag)
C(=C\c1ccccc1)/CN1CCN(C(c2ccccc2)c2nnnn2-c2ccc3c(c2)OCCO3)CC1 (centres undefined)	D3 antag -75 (no result: Chronic BCR inh, D1 potentiator, D1 antag, D1 ag)
NC(=O)c1ccc(Nc2nnc(-c3ccc(O)cc3)c3ccccc23)cc1	Chronic BCR inh inconclusive
Cc1cnc(CNC(=O)c2ccc3nc([C@@H]4O[C@H](CO)[C@H](O)[C@H](O)[C@H]4O)[nH]c3c2)cn1	none (no result: Chronic BCR inh, D1 potentiator, D1 antag, D1 ag)
CCc1ccc(NC(=O)CSC2=Nc3ccccc3C3=NC(CC(=O)NCc4cccs4)C(=O)N23)cc1 (centres undefined)	Chronic BCR inh inconclusive (no result: D3 antag)
CCN(CC(=O)Nc1ccccc1C(F)(F)F)C(=O)CCS(=O)(=O)c1ccc(Cl)cc1	D1 antag -30
NS(=O)(=O)c1ccc(N=Nc2ccc(=O)[nH]c2O)cc1	Chronic BCR inh inconclusive, D3 antag -101.8
Cc1ccc(CN(C(=O)COc2ccc(F)cc2)C2CCS(=O)(=O)C2)o1 (centres undefined)	none (no result: Chronic BCR inh, D3 antag)
COc1ccc(N2Cc3cccc(C(=O)Nc4cccc(F)c4)c3C2=O)cc1	none (no result: Chronic BCR inh, D3 antag)
O=C(N/N=C/C1CC=CCC1)c1ccccc1O (centres undefined)	Chronic BCR inh inconclusive
CCOC(=O)c1ccccc1NC(=O)NC(C)c1c(-n2cccc2)sc(C)c1C (centres undefined)	none (no result: Chronic BCR inh, D3 antag)
C=CC(=O)Nc1cccc(N(C)c2ccnc(Nc3ccc(N4CCN(C)CC4)cc3)n2)c1	none (no result: Chronic BCR inh, D1 potentiator, D1 antag, D1 ag)
CC(CN1CCCCC1)OC(=O)Cc1ccc(Cl)cc1 (centres undefined)	D3 antag -58.3
O=C(C1=C[C@@H](c2ccc(Br)cc2)C[C@@H](OCCCCO)O1)N1CCN(Cc2ccc3c(c2)OCO3)CC1	none
C=CCn1c(SCC(=O)Nc2ccc3c(c2)OCO3)nnc1-c1ccccc1	none
C=C1C[C@@H]2C[C@@H]2CN(S(=O)(=O)c2ccc(C)cc2)[C@@H]1c1ccco1	none (no result: Chronic BCR inh, D1 potentiator, D1 antag, D1 ag)
O=C(/C=C/c1cccc([N+](=O)[O-])c1)N1CCN(c2ccccc2F)CC1	D1 antag -58
COCCCNC(=O)CSc1nc(-c2cccc(F)c2)[nH]c1-c1ccccc1	none (no result: Chronic BCR inh, D3 antag)
Cc1ccc2nc(NC(=O)CSc3nc4ccccc4o3)sc2c1	none
Cc1cccc2sc(N(CCCN(C)C)C(=O)COc3ccccc3)nc12	D1 ag 64 (no result: Chronic BCR inh, D3 antag)
Cc1cccc(N(CC(=O)NC2CCCC2)C(=O)CCCC(=O)Nc2ccccn2)c1	Chronic BCR inh inconclusive, D1 antag -34
O=C1c2ccccc2C(=O)N1CCC#Cc1ccc2cc(CCCO)oc(=O)c2c1	Chronic BCR inh inconclusive, D3 ag 33 (no result: D1 potentiator, D1 antag, D1 ag)
COC(=O)CCC(C)N1CCC(Oc2ccc(C(=O)N3CCCC3)cc2)CC1 (centres undefined)	D1 antag -30
O=C(C1CCN(S(=O)(=O)c2cccc3nsnc23)CC1)N1CCc2ccccc2C1	D1 antag -44
O=C1NC2=C(C(=O)CCC2)C(c2ccc3ncccc3c2)N1 (centres undefined)	Chronic BCR inh inconclusive, D1 antag -40
COc1ccccc1C(=O)Oc1ccc(C(C)(C)C)cc1	Chronic BCR inh inconclusive
CN(C)CCCN(C(=O)c1ccc(C(=O)c2ccccc2)cc1)c1nc2cc3c(cc2s1)OCO3	Chronic BCR inh inconclusive, D3 antag -55, D1 ag 62
Cc1ccc(CN2CCN(/N=C/c3cc(Br)ccc3O)CC2)cc1	D3 antag -87
Cc1ccc2nc(SCc3nnc(-c4cccs4)o3)[nH]c2c1	D1 antag -37
O=C(O)CSc1cc(NS(=O)(=O)c2cccc([N+](=O)[O-])c2)c2ccccc2c1O	Chronic BCR inh inconclusive, D3 antag -50.8
